Active and inactive are the calls of the source. Unless noted, how the calls were made is not given here.

Assay [1] has as its system XIP peptide (Xip251-270) binding. The assay is described as follows: small-molecule binders of XIP peptide, primary screen, biochemical, small-molecule microarray, fluorescence 635/667 nm, 0.1 µg/mL protein (AID 1182). The note with it: fluorescent protein binding, 635 nm, higher = more signal, called active from +8 up or from −8 down.
Assay [2] relates to XIP peptide (Xip251-270). The assay is described as follows: small-molecule binders of XIP peptide, primary screen, biochemical, small-molecule microarray, fluorescence 635/667 nm, 0.5 µg/mL protein (AID 1183). The note with it: small-molecule microarray binding, fluorescence 635 nm; higher = more signal.
A short description of assay [3]: Plasmodium falciparum growth inhibition, primary screen, strain 3D7, DAPI fluorescence, 100 nL (AID 1184).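 Further: parasites grown inside human red blood cells in medium with human serum.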 The note with it: P. falciparum 3D7 growth, 3 d, higher = more signal.
Assay [4] concerns the target Homeobox protein Hox-A13 (Mus musculus) (UniProt Q62424). Nature of the assay: inhibitors of HoxA13-DNA binding, primary screen, biochemical, fluorescence polarization, labeled oligonucleotide (AID 1185). As to conditions: 15 min, higher = more signal, called active from +8 up or from −8 down. On the technique in general: Polarisation of emitted light reports the rotation of a fluorescent probe.

Assay [5] in a line: inhibitors of hydroxyurea-induced Chk1 phosphorylation, primary screen, imaging, HeLa, phospho-Chk1 antibody, percent positive cells (AID 1186). As to conditions: hydroxyurea-induced phospho-Chk1 immunofluorescence imaging, higher = more signal.
The nature of assay [6]: inhibitors of hydroxyurea-induced Chk1 phosphorylation, primary screen, imaging, HeLa, phospho-Chk1 nuclear intensity (AID 1187). As to conditions: hydroxyurea-induced phospho-Chk1 immunofluorescence imaging, higher = more signal.

Homeobox protein Hox-A13 (Mus musculus), sequence (Q62424 whole entry, looked up): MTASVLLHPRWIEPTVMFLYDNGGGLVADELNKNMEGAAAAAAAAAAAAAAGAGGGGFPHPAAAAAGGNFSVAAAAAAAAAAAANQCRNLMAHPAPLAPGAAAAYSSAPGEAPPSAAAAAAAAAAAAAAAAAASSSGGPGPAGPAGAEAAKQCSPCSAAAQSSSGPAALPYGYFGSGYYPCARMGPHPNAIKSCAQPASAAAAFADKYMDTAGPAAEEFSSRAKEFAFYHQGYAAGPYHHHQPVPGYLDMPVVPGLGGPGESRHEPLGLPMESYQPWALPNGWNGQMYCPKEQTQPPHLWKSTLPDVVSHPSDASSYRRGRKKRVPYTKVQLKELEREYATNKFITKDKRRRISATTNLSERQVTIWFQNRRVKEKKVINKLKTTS

As to `CCOc1ccc(N2C(=O)CSC2c2cccc([N+](=O)[O-])c2)cc1` (stereo unspecified), the composite z-score was 0.115 (inactive) in assay [1] and 0.193 in assay [2]. Also, the z-score was 0.268 in assay [3], -0.0449 (inactive) in assay [4], -0.139 (inactive) in assay [5] and -0.0398 (inactive) in assay [6].

Take `CCCCN1CC=CC23O[C@@H]4C=CCCOC(=O)C4[C@H]2C(=O)N(CCCCCO)[C@@H]3C1=O` (stereo partly specified): the composite z-score in assay [1] was -0.17 (inactive); in assay [2], 0.779. Further, the z-score in assay [3] was 0.474; in assay [4] it was -4.72 (inactive); in assay [5] it was -2.17 (inactive); in assay [6], -1.9 (inactive).

With `COC(=O)[C@@]1(Cc2ccc(F)cc2)[C@H]2c3cc(C(=O)N(C)C)n(Cc4ccc(C)o4)c3C[C@H]2CN1C(=O)c1ccccc1`, the composite z-score in assay [1] was 1.66 (inactive); in assay [2] it was 0.665. For the same compound, the z-score in assay [3] was -1.44; in assay [4] it was -2.94 (inactive); in assay [5], 0.262 (inactive); in assay [6], -0.0286 (inactive).

In the case of `CC(CO)N1C(=O)[C@@H]2C3C(=O)OCCC/C=C\[C@H]3OC23C=CCN(CCN2CCOCC2)C(=O)[C@@H]13` (stereo partly specified), the results for the composite z-score in assay [1] and in assay [2] were -0.134 (inactive) and -0.0838, respectively. Moreover, the z-score in assay [3] is 0.339; in assay [4], -4.25 (inactive); in assay [5] it was -0.957 (inactive); in assay [6] it was -1.88 (inactive).

Regarding `COC(=O)c1c(CC[C@@H](CO)NC(=O)NCCc2c[nH]c3ccccc23)oc(C(=O)Cc2ccccc2)c1C(=O)OC`, the composite z-score in assay [1] was 1.4 (inactive); in assay [2], 0.713. Moreover, the z-score in assay [3] was -0.0066; in assay [4], -6.54 (inactive); in assay [5], -0.216 (inactive); in assay [6], -0.098 (inactive).

Regarding `[N-]=[N+]=Nc1ccccc1C[C@]1(C(=O)N2CCCCC2)COC(c2ccc(OCCCO)cc2)=N1`, the composite z-score in assay [1] is 1.98 (inactive); in assay [2], 0.204. Besides, the z-score is -2.29 in assay [3], -6.17 (inactive) in assay [4], 0.118 (inactive) in assay [5] and -0.232 (inactive) in assay [6].

In the case of `O=C1O[C@@H](c2ccccc2)[C@@H](c2ccccc2)N2[C@@H](c3ccccc3OCCO)[C@]3(C(=O)Nc4ccc(C#CC5(O)CCCCCC5)cc43)[C@@H](C(=O)N3CCN(c4ncccn4)CC3)[C@H]12`, the composite z-score is -0.0661 (inactive) in assay [1] and 0.661 in assay [2]. Also, the z-score was -2.17 in assay [3], -1.01 (inactive) in assay [4], -0.0019 (inactive) in assay [5] and 0.451 (inactive) in assay [6].

Take `CCCCC(=C=CC[C@@H](O)c1ccc(CO)o1)CCO`: the figures for the composite z-score in assay [1] and in assay [2] were 0.54 (inactive) and 0.218, respectively. Moreover, the z-score is 0.0728 in assay [3], -4.16 (inactive) in assay [4], -0.364 (inactive) in assay [5] and -0.13 (inactive) in assay [6].

As to `C=CCNC(=O)[C@H]1[C@@H]2C(=O)O[C@@H](c3ccccc3)[C@@H](c3ccccc3)N2[C@@H](c2ccc(O)cc2)[C@]12C(=O)Nc1ccc(C#CCCO)cc12`, the composite z-score in assay [1] is -0.0879 (inactive); in assay [2], -0.227. The z-score is 0.093 in assay [3], -4.04 (inactive) in assay [4], -0.266 (inactive) in assay [5] and -0.136 (inactive) in assay [6].

Turning to `CN1C(=O)C2C=CC(C(O)c3ccc(F)cc3)N(N(c3ccccc3)c3ccccc3)C2C1=O` (stereo unspecified), the composite z-score in assay [1] was -0.0116 (inactive); in assay [2], -0.0807. Further, the z-score in assay [3] is 0.988; in assay [4] it was -3.45 (inactive); in assay [5] it was 1.17 (inactive); in assay [6] it was 0.568 (inactive).

As to `COCCOC(=O)N1C(=O)[C@@]2(c3cc(C#CC4=CCCCC4)ccc31)[C@H](c1ccc(OCCO)cc1)N1[C@H](c3ccccc3)[C@H](c3ccccc3)OC(=O)[C@H]1[C@@H]2C(=O)N1CCc2cc(OC)c(OC)cc2C1`, the results for the composite z-score in assay [1] and in assay [2] were 0.411 (inactive) and 0.64, respectively. Besides, the z-score was -2.06 in assay [3], 3.66 (inactive) in assay [4], -0.0561 (inactive) in assay [5] and -0.0158 (inactive) in assay [6].

On to `C=C(CCCC)C(=O)CC[C@H](OC(=O)c1cccnc1)c1ccc(OCCO)cc1`, for which the composite z-score in assay [1] was 0.0908 (inactive); in assay [2] it was -0.543. Besides, the z-score in assay [3] was -2.96; in assay [4], -5.21 (inactive); in assay [5] it was 0.457 (inactive); in assay [6] it was 0.433 (inactive).

Turning to `Cc1ccc(S[C@]2(C(=O)NCC(C)C)CC(=O)N(Cc3cc(C(F)(F)F)cc(C(F)(F)F)c3)[C@@H]2c2ccc(CO)cc2)cc1`, the composite z-score is -0.0537 (inactive) in assay [1] and 0.0501 in assay [2]. In addition, the z-score in assay [3] was -0.309; in assay [4] it was -2.19 (inactive); in assay [5], -0.0406 (inactive); in assay [6], -0.284 (inactive).

For the compound `COCCOC(=O)N1C(=O)[C@@]2(c3ccccc31)[C@H](c1ccc(OCCO)cc1)N1[C@H](c3ccccc3)[C@H](c3ccccc3)OC(=O)[C@H]1[C@@H]2C(=O)N1CCc2cc(OC)c(OC)cc2C1`, the composite z-score in assay [1] was 0.933 (inactive); in assay [2] it was 0.919. The z-score in assay [3] is -2.15; in assay [4], 2.01 (inactive); in assay [5], 0.147 (inactive); in assay [6], 0.0081 (inactive).

Turning to `COC(=O)C(CC#Cc1ccc2c(c1)[C@]1(C(=O)N2)[C@H](c2ccccc2OCCO)N2[C@H](c3ccccc3)[C@H](c3ccccc3)OC(=O)[C@H]2[C@@H]1C(=O)O)C(=O)OC`, the composite z-score is 0.117 (inactive) in assay [1] and 0.791 in assay [2]. Further, the z-score was 0.386 in assay [3], -5.57 (inactive) in assay [4], 0.0449 (inactive) in assay [5] and 0.426 (inactive) in assay [6].

For the compound `O=C(O)[C@H](Cc1ccccc1)n1cc(-c2ccccc2)nn1`, the composite z-score was -0.152 (inactive) in assay [1] and 0.297 in assay [2]. Also, the z-score in assay [3] is 0.0447; in assay [4], -1.17 (inactive); in assay [5], 0.425 (inactive); in assay [6], -0.0072 (inactive).

For the origin of these results see PubChem BioAssay.
